Measured values published in PubChem BioAssay (Tox21).
Inconclusive results are not listed. The source made the active and inactive calls. The call rests on the fitted dose curve; in most records, active means well fitted cell-killing curve with a large enough effect in the repeat runs; inconclusive means weak or mixed curves, or effect the other way; inactive means flat fitted curve, though single readings scatter. Where a SMILES comes first, the peptide text is derived from it. [ ]: non-standard residue; d: D form. pGlu = O=C1CC[C@@H](C(=O)O)N1

Assay: qHTS RealTime-Glo MT Cell Viability Assay in HepG2 cells - 40 hour (AID 1224870); further: nearly all actives have a fitted effect of over 50% in size
Conditions: RealTime-Glo luminescence; series mostly up to 76.8 µM; activity change, negative = cytotoxic: at the top concentration
In short: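 HepG2 cells (600/well) mixed with RealTime-Glo MT reagent, settled 5 h at 37 C/5% CO2 before compound addition. Nonlytic NanoLuc luminescence from viable-cell prosubstrate reduction read repeatedly during 40 h treatment at 37 C.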
On the % scale 0 is the no-effect control and ±100 the full control effect; potency means the concentration at half of the fitted maximal effect.

| Compound | activity change, negative = cytotoxic | Potency |
| --- | --- | --- |
| O=S(=O)(O)c1cc(O)c(O)c(S(=O)(=O)O)c1 | 2.56% (inactive) | – |
| CCC1C(=O)OCC1Cc1cncn1C (configuration not stated) | 3.7% [at 35.3 µM] (inactive) | – |
| C[C@H]1[C@H](NC(=O)/C(=N/OC(C)(C)C(=O)O)c2csc(N)n2)C(=O)N1S(=O)(=O)O (stereo in doubt) | -2.24% [at 35.3 µM] (inactive) | – |
| Nc1ccn([C@@H]2O[C@H](CO)[C@@H](O)C2O)c(=O)n1 (some centres not stated) | -1.39% (inactive) | – |
| CC1=NN(c2cc(S(=O)(=O)O)ccc2Cl)C(=O)C1N=Nc1ccccc1 (configuration not stated) | -0.366% (inactive) | – |
| O=S(=O)(O)c1cccc(S(=O)(=O)O)c1 | 0.645% (inactive) | – |
| CCN[C@H]1C[C@H](C)S(=O)(=O)c2sc(S(N)(=O)=O)cc21 | -0.392% [at 35.3 µM] (inactive) | – |
| NCCCC(N)(C(=O)O)C(F)F (configuration not stated) | 1.23% [at 35.3 µM] (inactive) | – |
| CC(C)NNC(=O)c1ccncc1 | 0.478% [at 35.3 µM] (inactive) | – |
| NCCCC[C@H](N[C@@H](CCc1ccccc1)C(=O)O)C(=O)N1CCC[C@H]1C(=O)O | 1.19% [at 35.3 µM] (inactive) | – |
| CC1=CC(=O)[C@H]2C[C@@H]1C2(C)C | 0.0192% (inactive) | – |
| CN(C)C(=O)Oc1cccc([N+](C)(C)C)c1 | -1.75% [at 35.3 µM] (inactive) | – |
| CC[C@H]1OC(=O)[C@H](C)[C@@H](O[C@H]2C[C@@](C)(OC)[C@@H](O)[C@H](C)O2)[C@H](C)[C@@H](O[C@@H]2O[C@H](C)C[C@H](N(C)C)[C@H]2O)[C@](C)(OC)C[C@@H](C)C(=O)[C@H](C)[C@@H](O)[C@]1(C)O | 0.352% (inactive) | – |
| CCCCCCCCCCCCCCC(=O)O | 1.33% (inactive) | – |
| CN1CCC(=C2c3ccccc3CCc3cccnc32)CC1 | -0.721% [at 35.3 µM] (inactive) | – |
| CCOc1ccccc1OCC | -0.0694% (inactive) | – |

| Compound | activity change, negative = cytotoxic | Potency |
| --- | --- | --- |
| CCCc1ncc(C[n+]2ccccc2C)c(N)n1 | -5.63% [at 35.3 µM] (inactive) | – |
| CCOC(=O)c1cnc2c(cnn2CC)c1NN=C(C)C | 0.076% [at 35.3 µM] (inactive) | – |
| CC(C(=O)O)c1cccc(Oc2ccccc2)c1 (configuration not stated) | 0.408% [at 35.3 µM] (inactive) | – |
| CCNC(=O)[C@@H]1CCCN1C(=O)[C@H](CCCN=C(N)N)NC(=O)[C@H](CC(C)C)NC(=O)CNC(=O)[C@H](Cc1ccc(O)cc1)NC(=O)[C@H](CO)NC(=O)[C@H](Cc1c[nH]c2ccccc12)NC(=O)[C@H](Cc1cnc[nH]1)NC(=O)[C@@H]1CCC(=O)N1 ([pGlu]HWSYGLRP-NHEt) | 0.86% [at 35.3 µM] (inactive) | – |
| CC[N+](C)(CC)CCOC(=O)C1c2ccccc2Oc2ccccc21 | -1.36% [at 35.3 µM] (inactive) | – |
| CCC(C)(CN(C)C)OC(=O)c1ccccc1 (configuration not stated) | -0.266% [at 35.3 µM] (inactive) | – |
| CN1CCN(c2cc3c(nn2)Oc2ccccc2N3C)CC1 | 1.01% [at 15.8 µM] (inactive) | – |
| CCN[C@@H]1C[C@H](N)[C@@H](OC2OC(CN)=CCC2N)[C@H](O)[C@H]1O[C@H]1OC[C@](C)(O)[C@H](NC)[C@H]1O (some centres not stated) | 1.76% [at 0.29 µM] (inactive) | – |
| C[N+](C)(C)CCCCCCCCCC[N+](C)(C)C | 0.649% [at 35.3 µM] (inactive) | – |
| Nc1c2c(nc3c1CCC3)CCCC2 | -2.11% [at 35.3 µM] (inactive) | – |
| CCOCC(C)O (configuration not stated) | 0.65% (inactive) | – |
| CC[N+](CC)(CC)CCOc1cccc(OCC[N+](CC)(CC)CC)c1OCC[N+](CC)(CC)CC | – | 23.9 µM (active) |
| CCCCN1C=CN(C)C1 | -0.384% [at 15.8 µM] (inactive) | – |
| COc1cc(-c2ccc(=O)[nH]n2)ccc1OC(F)F | -2.78% [at 35.3 µM] (inactive) | – |
| CC(C#N)(CCC(=O)O)N=NC(C)(C#N)CCC(=O)O (configuration not stated) | 1.54% (inactive) | – |
| CN(C)CCCCCCN(C)C | 0.0808% (inactive) | – |
